# Values quoted from earlier work as cited in PubChem BioAssay AID977611.
# Screen size: about 3,900 compounds; about 3,900 (100%) were called active. Cut-off not given; nearly all actives show Kd up to about 4200 µM. So high a share suggests a set chosen from earlier hits. The list shows a part of the results. Where a SMILES comes first, the peptide text is derived from it. Non-standard residues stand in square brackets, D forms with d. Square brackets hold non-standard residues; d marks the D form. Residues, ends and D or L forms follow the SMILES beside them. Peptide text beside a SMILES is read from it. [ ]: non-standard residue; d: D form. * marks the point of attachment. Orn(CH(NH2)2) = NC(N)NCCC[C@H](N)C(=O)O; AMC = Cc1cc(=O)oc2cc(N*)ccc12; pGlu = O=C1CC[C@@H](C(=O)O)N1
# Experiment: PubChem AID 977611
# Settings: PDB protein-ligand complexes, literature Kd
compound,measurement,setting,value
CC[C@H](C)[C@H](NC(=O)[C@@H]1CCCN1C(=O)[C@H](CCC(=O)O)NC(=O)[C@H](Cc1ccc(O)cc1)NC(=O)[C@H](CC(=O)O)NC(=O)[C@@H]1CCCN1C(=O)[C@H](CC(N)=O)NC(=O)[C@@H]1CCCN1C(=O)[C@@H](NC(=O)[C@@H]1CCCN1C(=O)[C@@H]1CCCN1)C(C)C)C(=O)N[C@H](C=O)CCCNC(N)N (H-PPVPNPDYEPI[Orn(CH(NH2)2)]-aldehyde),Kd,"protein: Epidermal growth factor receptor kinase substrate 8-like protein 1 SH3 domain, PDB entry 2rol",24 µM (active)
H-ARYGVSNTSINRK-OH,Kd,"protein: Protein HTP-1 P84L, PDB entry 4tzq",0.3 µM (active)
same,Kd,"protein: Protein HTP-2, PDB entry 4tzm",0.2 µM (active)
H-ATGSARSEGY-OH,Kd,"protein: WD repeat-containing protein 5, WDR5, PDB entry 4ewr",0.541 µM (active)
O=C(CCS)N1CCC(O)(c2ccc(Cl)c(C(F)(F)F)c2)CC1,Kd,"protein: CREB-binding protein, PDB entry 4i9o",1.9 µM (active)
H-SWVYSPLHYSA-OH,Kd,"protein: Talin FERM F3 domain, PDB entry 1y19",0.17 µM (active)
CSCC[C@H](N)C(=O)N1CCC[C@H]1C(=O)N1CCC[C@H]1C(=O)N[C@H](C(=O)N[C@@H](CC(C)C)C(=O)N1CCC[C@H]1C(=O)N[C@@H](Cc1cnc[nH]1)C(=O)N[C@@H](CCCNC(N)N)C(=O)N[C@@H](CC(=O)O)C(=O)N[C@@H](Cc1c[nH]c2ccccc12)C(=O)O)[C@@H](C)O (H-MPPTLPH[Orn(CH(NH2)2)]DW-OH),Kd,"protein: Peroxisomal membrane protein PAS20 (SH3 domain), PDB entry 1n5z",44 µM (active)
CC(C)C[C@H](NC(=O)CNC(=O)[C@H](CCCNC(N)N)NC(=O)[C@@H](N)CO)C(=O)N[C@@H](CCC(=O)O)C(=O)N[C@H](C(=O)N[C@@H](CO)C(=O)N[C@@H](Cc1cnc[nH]1)C(=O)N[C@@H](CCCNC(N)N)C(=O)N[C@@H](CC(C)C)C(=O)N[C@@H](C)C(=O)N1CCC[C@H]1C(=O)N[C@@H](Cc1c[nH]c2ccccc12)C(=O)O)C(C)C (H-S[Orn(CH(NH2)2)]GLEVSH[Orn(CH(NH2)2)]LAPW-OH),Kd,"protein: Telomeric repeat-binding factor 2, PDB entry 4m7c",0.75 µM (active)
CC(C)C[C@H](NC(=O)[C@H](Cc1cnc[nH]1)NC(=O)[C@H](CCC(=O)O)NC(=O)[C@H](Cc1c[nH]c2ccccc12)NC(=O)[C@@H](NC(=O)[C@H](Cc1ccc(O)cc1)NC(=O)[C@@H](NC(=O)[C@H](C)NC(=O)[C@@H](N)CC(=O)O)[C@@H](C)O)[C@@H](C)O)C(=O)N[C@@H](C)C(=O)N[C@@H](Cc1c[nH]c2ccccc12)C(=O)N1CCC[C@H]1C(=O)O,Kd,"protein: The human ?-aminobutyric acid type A (GABAA), PDB entry 3d32",0.354 µM (active)
CC(=O)N[C@@H](CCCCN)C(=O)N[C@@H](CCCCN)C(=O)N[C@@H](CCCNC(N)N)C(=O)N[C@@H](Cc1ccc(O)cc1)C(=O)N[C@@H](CO)C(=O)N[C@@H](CCCNC(N)N)C(=O)N[C@@H](CCC(=O)O)C(=O)N[C@@H](Cc1ccccc1)C(=O)N[C@@H](CC(C)C)C(=O)N[C@@H](CC(C)C)C(=O)NCC(=O)N[C@@H](Cc1ccccc1)C(N)=O (Ac-KK[Orn(CH(NH2)2)]YS[Orn(CH(NH2)2)]EFLLGF-NH2),Kd,"protein: EUKARYOTIC TRANSLATION INITIATION FACTOR 4E, PDB entry 4aza",0.103 µM (active)
CC(C)C[C@H](NC(=O)[C@H](CCCNC(N)N)NC(=O)[C@H](CCCNC(N)N)NC(=O)[C@H](CCCCN)NC(=O)[C@H](C)NC(=O)[C@H](CO)NC(=O)CN)C(=O)N[C@@H](Cc1ccccc1)C(=O)NCC(=O)N[C@@H](CCC(=O)O)C(=O)O (H-GSAK[Orn(CH(NH2)2)][Orn(CH(NH2)2)]LFGE-OH),Kd,"protein: phospho-CDK2/cyclin A, PDB entry 1h28",0.3 µM (active)
H-AAAFSFKKSFKLSGFSFK-OH,Kd,"protein: Ca2+-Calmodulin, PDB entry 1iwq",0.0088 µM (active)
CC(=O)N[C@H](C(=O)N[C@@H](CCC(N)=O)C(=O)NCC(=O)N[C@@H](CO)C(=O)NCC(=O)N[C@@H](C)C(=O)N[C@@H](Cc1ccccc1)C(=O)NCC(=O)N[C@@H](CCCNC(N)N)C(N)=O)C(C)C (Ac-VQGSGAFG[Orn(CH(NH2)2)]-NH2),Kd,"protein: Fab fragment of the mAb 106.3, PDB entry 3e8u",0.00038 µM (active)
Cc1n[nH]c(C)c1CCCOc1cc(C(=O)O)ccc1F,Kd,"protein: Transthyretin (V122I mutation), PDB entry 4hiq",0.0062 µM (active)
OCCOCCOCCOCCOCCOCCOCCOCCOCCOCCOCCOCCOCCOCCOCCOCCOCCOCCOCCOCCOCCOCCOCCOCCOCCO,Kd,"protein: Prostaglandin-H2 D-isomerase L-PGDS C65A mutant, PDB entry 4oru",210 µM (active)
same,Kd,"protein: Prostaglandin-H2 D-isomerase L-PGDS C65A-K59A double mutant, PDB entry 4orx",297 µM (active)
same,Kd,"protein: Prostaglandin-H2 D-isomerase L-PGDS C65A-K59A double mutant, PDB entry 4ory",297 µM (active)
OC[C@@H]1O[C@@H](O[C@H]2[C@H](O[C@@H]3CO[C@@H](O[C@@H]4CO[C@@H](O)[C@H](O)[C@H]4O)[C@H](O)[C@H]3O)OC[C@@H](O)[C@@H]2O)[C@H](O)[C@H]1O,Kd,"protein: SUGAR TRANSPORTER SOLUTE-BINDING PROTEIN, PDB entry 4c1t",0.0708 µM (active)
OC[C@@H]1O[C@@H](O[C@@H]2[C@@H](O)[C@H](O[C@@H]3CO[C@@H](O)[C@H](O)[C@H]3O)OC[C@H]2O)[C@H](O)[C@H]1O,Kd,"protein: SUGAR TRANSPORTER SOLUTE-BINDING PROTEIN, PDB entry 4c1u",0.081 µM (active)
Nc1[nH]c(=S)nc2nc[nH]c12,Kd,"protein: 6-hydroxymethyl-7,8-dihydropterin pyrophosphokinase, PDB entry 4m5n",7.5 µM (active)
CC(C)C[C@H](NC(=O)[C@@H]1CCC(=O)N1)C(=O)N[C@@H](Cc1ccc(O)cc1)C(=O)N[C@@H](CCC(=O)O)C(=O)N[C@H](C=O)CC(N)=O (tested in a mixture with another compound) ([pGlu]LYEN-aldehyde),Kd,"protein: Sortilin, PDB entry 4po7",0.085 µM (active)
H-PDYFL-OH,Kd,"protein: Serine/threonine-protein phosphatase 2A activator PTPA, PDB entry 4ny3",49.5 µM (active)
C[C@H](NC(=O)[C@@H]1CCCN1)C(=O)N[C@@H](CCCNC(N)N)C(=O)N1CCC[C@H]1C(=O)N1CCC[C@H]1C(=O)N[C@@H](CCCCN)C(=O)N1CCC[C@H]1C(=O)N[C@@H](CCCNC(N)N)C(=O)N1CCC[C@H]1C(=O)N[C@@H](CCCNC(N)N)C(=O)N[C@@H](CCCNC(N)N)C(=O)O (H-PA[Orn(CH(NH2)2)]PPKP[Orn(CH(NH2)2)]P[Orn(CH(NH2)2)][Orn(CH(NH2)2)]-OH),Kd,"protein: SH3-domain of CIN85, PDB entry 2bz8",2.5 µM (active)
CC(C)C[C@H](NC(=O)[C@H](CC(N)=O)NC(=O)[C@H](CC(C)C)NC(=O)[C@@H](NC(=O)[C@@H](NC(=O)[C@@H]1CCCN1C(=O)[C@H](CCCNC(N)N)NC(=O)[C@H](CCCCN)NC(=O)[C@@H]1CCCN1)[C@@H](C)O)[C@@H](C)O)C(=O)N[C@@H](Cc1ccccc1)C(=O)O (HELM PEPTIDE1{P.K.[NC(N)NCCC[C@H](N[*:1])C(=O)[*:2]].P.T.T.L.N.L.F}$$$$V2.0),Kd,"protein: Mitogen-activated protein kinase 8 isoform 4, PDB entry 1ukh",0.42 µM (active)
CC(C)C[C@H](NC(=O)[C@H](CCCCN)NC(=O)[C@H](CCCCN)NC(=O)[C@H](CC(C)C)NC(=O)[C@@H]1CCCN1C(=O)[C@H](CCCCN)NC(=O)[C@@H]1CCCN1)C(=O)N[C@@H](CCCNC(N)N)C(=O)N[C@@H](Cc1ccccc1)C(=O)N[C@@H](CC(=O)O)C(=O)O (H-PKPLKKL[Orn(CH(NH2)2)]FD-OH),Kd,"protein: phospho-CDK2/cyclin A, PDB entry 1h25",1.8 µM (active)
CC(C)C[C@H](NC(=O)[C@@H](NC(=O)[C@@H](N)CO)C(C)C)C(=O)NCC(=O)N[C@@H](CCCCN)C(=O)N[C@@H](CCCNC(N)N)C(=O)N[C@@H](CCCCN)C(=O)N[C@@H](CCCNC(N)N)C(=O)N[C@@H](Cc1cnc[nH]1)C(=O)O (H-SVLGK[Orn(CH(NH2)2)]K[Orn(CH(NH2)2)]H-OH),Kd,"protein: IMPORTIN SUBUNIT ALPHA-1A, PDB entry 2yns",0.025 µM (active)
CSCC[C@H](NC(=O)[C@H](Cc1cnc[nH]1)NC(=O)[C@H](CCC(N)=O)NC(=O)[C@H](CCCNC(N)N)NC(=O)[C@H](CCC(=O)O)NC(=O)[C@H](Cc1ccccc1)NC(=O)[C@H](CCCCN)NC(=O)[C@H](C)NC(=O)[C@H](C)NC(=O)[C@H](C)NC(=O)[C@@H](NC(=O)[C@H](CCC(=O)O)NC(=O)[C@@H](N)CCCCN)[C@@H](C)O)C(=O)N[C@@H](CC(=O)O)C(=O)N[C@@H](CO)C(N)=O (H-KETAAAKFE[Orn(CH(NH2)2)]QHMDS-NH2),Kd,"protein: Ribonuclease S(RNase S), PDB entry 1j7z",0.02 µM (active)
same,Kd,"protein: Ribonuclease S(RNase S), PDB entry 1j80",0.3 µM (active)
same,Kd,"protein: Ribonuclease S(RNase S), PDB entry 1j81",0.08 µM (active)
CC(C)C[C@H](NC(=O)[C@@H](NC(=O)[C@@H](N)[C@@H](C)O)C(C)C)C(=O)NCC(=O)N[C@@H](CCCCN)C(=O)N[C@@H](CCCNC(N)N)C(=O)N[C@@H](CCCCN)C(=O)O (H-TVLGK[Orn(CH(NH2)2)]K-OH),Kd,"protein: IMPORTIN SUBUNIT ALPHA-1A, PDB entry 4b8p",0.14 µM (active)
CC(C)C[C@H](N)C(=O)NCC(=O)N[C@@H](CCCCN)C(=O)N[C@@H](CCCNC(N)N)C(=O)N[C@@H](CCCCN)C(=O)N[C@@H](Cc1ccc(O)cc1)C(=O)O (H-LGK[Orn(CH(NH2)2)]KY-OH),Kd,"protein: IMPORTIN SUBUNIT ALPHA-2, PDB entry 4ba3",2.9 µM (active)
CSCC[C@H](NC(=O)[C@H](CC(C)C)NC(=O)[C@H](CCCCN)NC(=O)[C@H](CCCCN)NC(=O)[C@H](Cc1cnc[nH]1)NC(=O)[C@H](CCCNC(N)N)NC(=O)[C@@H](N)CO)C(=O)N[C@@H](Cc1ccccc1)C(=O)N[C@@H](CCCCN)C(=O)O (H-S[Orn(CH(NH2)2)]HKKLMFK-OH),Kd,"protein: phospho-CDK2/cyclin A, PDB entry 1h26",2.9 µM (active)
CC(=O)NCCCC[C@H](NC(=O)[C@H](CCCCN)NC(=O)[C@H](Cc1cnc[nH]1)NC(=O)[C@H](CCCNC(N)N)NC(C)=O)C(=O)Nc1ccc2c(C)cc(=O)oc2c1 (Ac-[Orn(CH(NH2)2)]HKK(Ac)-{AMC}),Kd,"protein: NAD-dependent protein deacetylase sirtuin-3, mitochondrial, PDB entry 4fz3",184 µM (active)
CC(C)C[C@H](N)C(=O)NCC(=O)N[C@@H](CCCCN)C(=O)N[C@@H](CCCNC(N)N)C(=O)N[C@@H](CCCCN)C(=O)N[C@@H](CCCNC(N)N)C(=O)N[C@@H](Cc1cnc[nH]1)C(=O)O (H-LGK[Orn(CH(NH2)2)]K[Orn(CH(NH2)2)]H-OH),Kd,"protein: IMPORTIN SUBUNIT ALPHA, PDB entry 2ynr",1.7 µM (active)
NC1=NC(=O)c2ccccc2C1,Kd,"protein: proCaspase-6, PDB entry 4n6g",3.4 µM (active)
CN(C)C1=NC(=O)c2ccccc2C1,Kd,"protein: Caspase-6, PDB entry 4n7j",3.4 µM (active)
CCCCCCCCCCCCCCCC(=O)OC[C@@H](CO[P+](O)(O)OC1[C@H](O)[C@H](O[P+](O)(O)O)C(O[P+](O)(O)O)[C@H](O[P+](O)(O)O)[C@H]1O)OC(=O)CCCCCCCCCCCCCCC (some centres not stated),Kd,"protein: Steroidogenic factor 1 SF-1, PDB entry 4qjr",0.08 µM (active)
CCCCCCCCCCCCCCCC(=O)OC[C@@H](CO[P+](O)(O)O[C@@H]1[C@H](O)[C@H](O)[C@@H](O[P+](O)(O)O)[C@H](O[P+](O)(O)O)[C@H]1O)OC(=O)CCCCCCCCCCCCCCC,Kd,"protein: Steroidogenic factor 1 SF-1, PDB entry 4qk4",0.25 µM (active)
H-GASDGSGWSSENNPW-OH,Kd,"protein: protein TolB, PDB entry 2ivz",0.92 µM (active)
H-ANSNNPDWDF-OH,Kd,"protein: Humanized KR127 Fab, PDB entry 2eh8",0.011 µM (active)
H-NDWLLPSY-OH,Kd,"protein: Microtubule-associated protein 1 light chain 3 (C32I, C119S, C122S mutation), PDB entry 4eoy",0.326 µM (active)
H-ATPAWN-OH,Kd,"protein: mRNA-capping enzyme subunit beta Pct1, PDB entry 4pn1",0.68 µM (active)
